Where “and” joins values, the source holds several entries; their conditions need not be identical. Equal entries are not always repeated. Inconclusive results are not listed. Where a structure was tested more than once in an assay, its records may differ in their call. Calls of active or inactive are those of the source. Rule for the calls, unless noted: active = hit-call score of the fitted dose curve at least 0.9, where 1 is the maximum; inconclusive = response in the unintended direction; inactive = score below 0.9.
Experiments:
[1] = molecular target: Agonist Androgen Response Element (ARE), AR (gene 367) (UniProt P10275); test: OT_AR_ARELUC_AG_1440: Odyssey Thera (OT) 24-hour CHO-K1 Luciferase Assay for Agonist Androgen Response Element (ARE) (AID 2283379)
Outline: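 Agonist mode, 24 h exposure in CHO-K1 ARE-luciferase cells; values reflect luminescence induction over vehicle.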

[2] = molecular target: Estrogen receptor beta (Homo sapiens) (UniProt Q92731); test: OT_ER_ERbERb_1440: Odyssey Thera (OT) 24-hour HEK293T Protein-Complementation Assay for Estrogen Receptor-beta/-beta Homodimer (AID 2283380);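 note: fluorescence gain from ER beta LBD homodimer complementation read by laser scanning cytometry; scored as signal increase over DMSO baseline for both agonists and antagonists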
Outline: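 Fluorescence increase, nuclear for agonists or whole-cell for antagonists, relative to DMSO vehicle, quantified by laser scanning cytometer after fixation and Draq5 staining. Readout from 24 h treatment of HEK293T cells carrying complementation-paired ER beta LBD (aa 310-547).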

[3] = molecular target: Bile acid receptor (Homo sapiens) (UniProt Q96RI1); test: OT_FXR_FXRSRC1_1440: Odyssey Thera (OT) 24-hour HEK293T Protein-Complementation Assay for Farnesoid X receptor/SRC-1 Co-activator (AID 2283384)
Outline: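 HEK293T cells were dosed with compound and read 24 h later by fluorescence intensity from protein-fragment complementation reporting FXR/SRC-1 co-activator interaction. Gain of signal was fitted relative to DMSO negative control as baseline.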

[4] = molecular target: Retinoic acid receptor RXR-alpha (Homo sapiens) (UniProt P19793); test: OT_NURR1_NURR1RXRa_0480: Odyssey Thera (OT) 8-hour HEK293T Protein Complementation Assay for Nurr1/retinoid X receptor (RXR) (AID 2283385)
Outline: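 HEK293T cells expressing Nurr1 and RXRα fused to reporter fragments were dosed with compound for 8 hours. Complex formation was read as fluorescence intensity and analysed as gain of signal against DMSO as baseline.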

[5] = molecular target: Peroxisome proliferator-activated receptor gamma (Homo sapiens) (UniProt P37231); test: OT_PPARg_PPARgSRC1_0480: Odyssey Thera (OT) 8-hour Protein-Complementation Assay for Peroxisome Proliferator-activated Receptor Gamma / SRC-1 Co-activator (AID 2283387);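 note: nuclear to cytoplasmic split Venus YFP fluorescence ratio reporting PPARg SRC-1 interaction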
Outline: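 Read-out: 488 nm N/C fluorescence ratio from complemented Venus YFP fragments, ≥350 cells per image, gain-of-signal fitted against DMSO baseline. Fusions of PPARg/SRC-1 with IFP1/IFP2 expressed transiently in HEK293T; compounds applied 8 h.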

[6] = molecular target: Peroxisome proliferator-activated receptor gamma (Homo sapiens) (UniProt P37231); test: OT_PPARg_PPARgSRC1_1440: Odyssey Thera (OT) 24-hour Protein-Complementation Assay for Peroxisome Proliferator-activated Receptor Gamma/ SRC-1 Co-activator (AID 2283388);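 note: nuclear to cytoplasmic ratio of reconstituted Venus YFP fluorescence in fixed imaged cells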
Outline: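 Transient HEK293T, YFP fragments 1-158/159-239 (mutant IFP1/IFP2) fused to PPARg/SRC-1; 24 h dosing; fix 4% formaldehyde, Draq5; Opera imaging 488/635 nm; N/C ratio, gain vs DMSO.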

[7] = molecular target: Bile acid receptor (Homo sapiens) (UniProt Q96RI1); test: OT_FXR_FXRSRC1_0480: Odyssey Thera (OT) 8-hour HEK293T Protein-Complementation Assay for Farnesoid X receptor/SRC-1 Co-activator (AID 2283383)
Outline: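 HEK293T cells expressing FXR and SRC-1 fused to reporter fragments were dosed with compound for 8 h; fluorescence from the reconstituted reporter marked co-activator recruitment. Gain of signal was fitted against the DMSO baseline.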

[8] = molecular target: Retinoic acid receptor RXR-alpha (Homo sapiens) (UniProt P19793); test: OT_NURR1_NURR1RXRa_1440: Odyssey Thera (OT) 24-hour HEK293T Protein Complementation Assay for Nurr1/retinoid X receptor (RXR) (AID 2283386)
Outline: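 HEK293T cells were dosed with compound and read 24 h later by fluorescence intensity in a protein-fragment complementation format, where Nurr1–RXRα interaction reconstitutes a split reporter. Activity was fitted as gain of signal relative to DMSO baseline.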

[9] = CEETOX_H295R_11DCORT: CeeTox H295R High-throughput Steroidogenesis Assay for 11-Deoxycortisol (11DCORT) (AID 2283432; active = hit-call score of the fitted dose curve at least 0.9, where 1 is the maximum; inactive = score below 0.9;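 for AC50: 11-deoxycortisol secreted into the medium measured by LC-MS/MS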); conditions: actives raise or lower the signal
Outline: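 H295R cells; 10 uM forskolin prestim 48 h; compound in 0.1% DMSO 48 h; media extracted with MTBE; 11-deoxycortisol by LC-MS/MS, 7-point standard curve; gain/loss vs DMSO baseline; viability by MTT in same wells.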

[10] = CEETOX_H295R_OHPREG: CeeTox H295R High-throughput Steroidogenesis Assay for OH-Pregnenolone (OHPREG) (AID 2283434; active = hit-call score of the fitted dose curve at least 0.9, where 1 is the maximum; inactive = score below 0.9); conditions: actives raise or lower the signal
Outline: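 Hormone levels in spent medium were measured by tandem mass spectrometry following liquid-liquid extraction. Cells (H295R) had been forskolin-stimulated (10 uM, 48 h) before a 48 h chemical exposure at 0.1% DMSO, with activity fitted in both directions against DMSO.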

[11] = CEETOX_H295R_OHPROG: CeeTox H295R High-throughput Steroidogenesis Assay for OH-Progesterone (OHPROG) (AID 2283435; active = hit-call score of the fitted dose curve at least 0.9, where 1 is the maximum; inactive = score below 0.9); conditions: actives raise or lower the signal
Outline: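 H295R human adrenal cells were prestimulated 48 h with 10 uM forskolin, then exposed 48 h to test chemical (0.1% DMSO final). 17alpha-hydroxyprogesterone in medium was measured by HPLC-MS/MS after MTBE extraction; bidirectional fitting vs DMSO.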

[12] = CEETOX_H295R_ANDR: CeeTox H295R High-throughput Steroidogenesis Assay for Androstenedione (ANDR) (AID 2283436; active = hit-call score of the fitted dose curve at least 0.9, where 1 is the maximum; inactive = score below 0.9); conditions: actives raise or lower the signal
Outline: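 Read-out is androstenedione secreted into medium, measured by tandem mass spectrometry after liquid-liquid extraction. Cells were H295R, dosed for 48 h per modified OECD 456; activity fitted in both directions relative to DMSO.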

[13] = CEETOX_H295R_CORTIC: CeeTox H295R High-throughput Steroidogenesis Assay for Corticosterone (CORTIC) (AID 2283437; active = hit-call score of the fitted dose curve at least 0.9, where 1 is the maximum; inactive = score below 0.9;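 note: corticosterone secreted into medium quantified by mass spectrometry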); conditions: actives raise or lower the signal
Outline: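 Corticosterone secreted into medium is measured by reverse-phase HPLC with tandem MS following liquid-liquid extraction. Cells are forskolin-stimulated (10 uM, 48 h) before 48 h test exposure; activity fitted in both directions against DMSO.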

[14] = molecular target: Estrogen receptor (Homo sapiens) (UniProt P03372); test: OT_ERa_GFPERaERE_0480: Odyssey Thera (OT) 8-hour HeLa Transcription Induction Assay for Estrogen Receptor (AID 2283381; active = hit-call score of the fitted dose curve at least 0.9, where 1 is the maximum; inactive = score below 0.9)
Outline: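 HeLa cells dosed with compound and imaged by fluorescence microscopy at 8 h; GFP induction from an ERE reporter quantified by high-content image analysis and fitted as gain of signal against DMSO baseline.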

[15] = molecular target: Estrogen receptor (Homo sapiens) (UniProt P03372); test: OT_ERa_GFPERaERE_0120: Odyssey Thera (OT) 2-hour HeLa Transcription Induction Assay for Estrogen Receptor (AID 2283382)
Outline: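 HeLa cells were dosed with test chemical and read 2 hours later for GFP-ERα/ERE-linked fluorescent protein induction by fluorescence microscopy. Gain-of-signal was fitted relative to DMSO baseline, quantified by high content image analysis.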

Measured: AC50

Chain of Estrogen receptor (Homo sapiens) (P03372 whole entry, looked up): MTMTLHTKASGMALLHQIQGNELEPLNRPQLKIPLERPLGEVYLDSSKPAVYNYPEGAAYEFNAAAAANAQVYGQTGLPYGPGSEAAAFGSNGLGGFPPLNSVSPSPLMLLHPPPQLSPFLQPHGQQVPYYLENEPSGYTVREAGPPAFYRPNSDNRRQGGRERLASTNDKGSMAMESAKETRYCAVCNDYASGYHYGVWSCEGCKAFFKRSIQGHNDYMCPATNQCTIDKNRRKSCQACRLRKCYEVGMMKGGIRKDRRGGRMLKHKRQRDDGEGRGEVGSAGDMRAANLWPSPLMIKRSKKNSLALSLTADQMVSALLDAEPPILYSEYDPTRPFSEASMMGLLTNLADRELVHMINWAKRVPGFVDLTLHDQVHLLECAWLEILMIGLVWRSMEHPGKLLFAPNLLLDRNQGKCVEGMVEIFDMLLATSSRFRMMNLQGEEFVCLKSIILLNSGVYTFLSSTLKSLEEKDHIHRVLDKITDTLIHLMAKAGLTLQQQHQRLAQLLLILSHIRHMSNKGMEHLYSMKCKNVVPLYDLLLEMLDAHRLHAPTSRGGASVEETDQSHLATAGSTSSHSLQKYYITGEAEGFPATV
Chain of Estrogen receptor beta (Homo sapiens) (Q92731 whole entry, looked up, the tested form may be a part): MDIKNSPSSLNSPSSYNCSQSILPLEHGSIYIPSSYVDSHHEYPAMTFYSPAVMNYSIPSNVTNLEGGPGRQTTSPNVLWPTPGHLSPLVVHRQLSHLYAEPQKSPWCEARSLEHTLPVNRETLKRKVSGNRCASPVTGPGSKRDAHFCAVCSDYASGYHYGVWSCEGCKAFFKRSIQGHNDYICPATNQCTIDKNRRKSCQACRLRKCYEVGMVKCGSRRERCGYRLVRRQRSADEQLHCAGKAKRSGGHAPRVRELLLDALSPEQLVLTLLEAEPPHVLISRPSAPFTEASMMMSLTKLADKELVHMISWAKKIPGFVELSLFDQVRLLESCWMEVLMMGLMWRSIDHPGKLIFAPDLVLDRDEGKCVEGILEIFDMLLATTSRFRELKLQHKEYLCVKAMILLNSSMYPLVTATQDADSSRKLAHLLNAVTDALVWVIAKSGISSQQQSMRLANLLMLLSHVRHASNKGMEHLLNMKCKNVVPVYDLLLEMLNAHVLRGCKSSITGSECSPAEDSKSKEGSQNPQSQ
Chain of Retinoic acid receptor RXR-alpha (Homo sapiens) (P19793 whole entry, looked up, the tested form may be a part): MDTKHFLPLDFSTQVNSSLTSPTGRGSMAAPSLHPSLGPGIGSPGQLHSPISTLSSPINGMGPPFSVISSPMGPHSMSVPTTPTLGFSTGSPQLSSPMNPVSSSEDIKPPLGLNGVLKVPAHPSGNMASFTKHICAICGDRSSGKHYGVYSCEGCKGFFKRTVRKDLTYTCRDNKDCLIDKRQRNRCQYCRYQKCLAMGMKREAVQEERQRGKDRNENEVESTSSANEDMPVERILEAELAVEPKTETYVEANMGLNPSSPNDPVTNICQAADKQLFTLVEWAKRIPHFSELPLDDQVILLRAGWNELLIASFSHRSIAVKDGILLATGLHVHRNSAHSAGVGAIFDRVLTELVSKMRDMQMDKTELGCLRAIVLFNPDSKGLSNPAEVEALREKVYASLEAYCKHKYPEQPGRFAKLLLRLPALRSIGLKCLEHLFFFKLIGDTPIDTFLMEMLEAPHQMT
Chain of Bile acid receptor (Homo sapiens) (Q96RI1 whole entry, looked up, the tested form may be a part): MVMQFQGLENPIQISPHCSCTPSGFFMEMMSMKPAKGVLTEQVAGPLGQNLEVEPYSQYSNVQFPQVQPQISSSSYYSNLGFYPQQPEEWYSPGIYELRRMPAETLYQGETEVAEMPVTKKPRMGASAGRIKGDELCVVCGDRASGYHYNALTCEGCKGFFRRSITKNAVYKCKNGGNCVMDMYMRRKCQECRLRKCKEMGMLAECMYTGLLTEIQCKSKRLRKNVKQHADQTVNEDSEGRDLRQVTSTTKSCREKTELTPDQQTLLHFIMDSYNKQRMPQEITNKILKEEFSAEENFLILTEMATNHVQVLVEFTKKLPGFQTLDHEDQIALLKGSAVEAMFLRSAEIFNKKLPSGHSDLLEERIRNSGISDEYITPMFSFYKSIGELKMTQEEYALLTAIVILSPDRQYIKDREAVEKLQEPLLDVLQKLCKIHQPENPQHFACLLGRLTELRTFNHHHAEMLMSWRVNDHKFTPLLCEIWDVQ
Chain of Agonist Androgen Response Element (ARE), AR (gene 367) (P10275 whole entry, looked up): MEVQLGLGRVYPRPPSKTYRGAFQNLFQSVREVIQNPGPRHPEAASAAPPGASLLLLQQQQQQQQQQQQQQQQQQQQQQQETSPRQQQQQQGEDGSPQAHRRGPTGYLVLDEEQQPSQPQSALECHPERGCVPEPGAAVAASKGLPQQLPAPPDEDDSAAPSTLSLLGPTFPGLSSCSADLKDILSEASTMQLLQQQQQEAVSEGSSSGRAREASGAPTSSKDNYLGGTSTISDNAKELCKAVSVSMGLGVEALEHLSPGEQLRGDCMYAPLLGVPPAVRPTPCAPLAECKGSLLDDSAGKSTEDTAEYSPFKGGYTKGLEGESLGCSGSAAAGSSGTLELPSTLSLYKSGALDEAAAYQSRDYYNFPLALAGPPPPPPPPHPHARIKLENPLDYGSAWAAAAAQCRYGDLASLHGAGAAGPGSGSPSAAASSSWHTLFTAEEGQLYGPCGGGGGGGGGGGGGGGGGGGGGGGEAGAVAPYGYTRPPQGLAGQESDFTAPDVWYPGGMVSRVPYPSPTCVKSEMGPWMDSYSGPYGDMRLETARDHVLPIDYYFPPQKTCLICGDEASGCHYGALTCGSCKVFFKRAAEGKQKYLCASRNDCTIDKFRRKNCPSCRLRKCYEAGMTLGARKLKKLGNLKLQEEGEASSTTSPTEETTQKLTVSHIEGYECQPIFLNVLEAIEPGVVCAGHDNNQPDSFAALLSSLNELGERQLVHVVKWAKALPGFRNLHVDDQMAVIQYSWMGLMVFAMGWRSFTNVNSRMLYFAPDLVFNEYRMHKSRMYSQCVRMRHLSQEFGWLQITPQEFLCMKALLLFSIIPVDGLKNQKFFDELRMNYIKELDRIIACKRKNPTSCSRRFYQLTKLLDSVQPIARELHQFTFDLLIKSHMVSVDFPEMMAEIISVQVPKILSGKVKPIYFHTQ
Chain of Peroxisome proliferator-activated receptor gamma (Homo sapiens) (P37231 whole entry, looked up, the tested form may be a part): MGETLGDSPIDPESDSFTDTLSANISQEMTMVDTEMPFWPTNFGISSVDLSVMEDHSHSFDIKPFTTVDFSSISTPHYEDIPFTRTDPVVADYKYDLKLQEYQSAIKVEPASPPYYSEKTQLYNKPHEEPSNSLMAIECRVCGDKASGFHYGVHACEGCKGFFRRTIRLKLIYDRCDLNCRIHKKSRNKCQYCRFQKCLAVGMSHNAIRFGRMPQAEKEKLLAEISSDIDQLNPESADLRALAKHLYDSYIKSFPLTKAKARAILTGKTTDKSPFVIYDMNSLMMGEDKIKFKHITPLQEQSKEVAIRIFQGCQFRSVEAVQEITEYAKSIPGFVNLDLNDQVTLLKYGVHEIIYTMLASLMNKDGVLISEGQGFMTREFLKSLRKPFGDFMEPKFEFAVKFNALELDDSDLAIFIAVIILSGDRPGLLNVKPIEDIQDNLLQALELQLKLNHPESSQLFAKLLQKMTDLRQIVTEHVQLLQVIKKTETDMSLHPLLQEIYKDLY

O=C1CCCO1
inactive: [1] | [2] | [3] | [4] | [5] | [6]

CC(C)(O)c1cnn2c(-c3ccc(F)c(-c4c(F)cccc4C#N)c3)cnc2n1
inactive: [1] | [9] | [10] | [12] | [13]
active: [2] 93.7 µM | [7] 35.7 µM | [3] 64.9 µM | [8] 86.8 µM and 75.3 µM | [5] 92.9 µM and 93.2 µM | [6] 92.9 µM and 79.4 µM | [11] 0.408 µM

COC(=O)Nc1nc2ccccc2[nH]1
inactive: [1] | [2] | [4] | [8] | [5] | [6]

OCCCBr
inactive: [2] | [14] | [15] | [5] | [6]

CN(C)C(=O)Nc1ccc(Cl)cc1
active: [3] 66.9 µM
inactive: [2] | [7] | [8] | [5] | [6]

Brc1ccc(Oc2ccccc2)cc1
inactive: [14] | [15] | [8] | [5] | [6]

O=Cc1ccco1
inactive: [4] | [8]

O=[N+]([O-])c1ccc(Oc2ccc(Cl)cc2Cl)cc1
active: [4] 75.3 µM
inactive: [2] | [4] | [8] | [5] | [6] | [10] | [11] | [13]

c1ccc(N=Nc2ccccc2)cc1
inactive: [4] | [8] | [5] | [6] | [9] | [10] | [11] | [13]

Clc1ccc(C(c2ccc(Cl)cc2)C(Cl)Cl)cc1
inactive: [5] | [6]
active: [14] 12.2 µM | [15] 12 µM | [8] 80.9 µM

CS(=O)(=O)NC(=O)c1cc(Oc2ccc(C(F)(F)F)cc2Cl)ccc1[N+](=O)[O-]
inactive: [2] | [7] | [8] | [5] | [6]

c1ccc2c(c1)oc1ccccc12
inactive: [2] | [8]

CCCCC(CC)COC(=O)c1ccc(C(=O)OCC(CC)CCCC)c(C(=O)OCC(CC)CCCC)c1 (configuration not stated)
inactive: [4] | [8] | [5] | [6]

CCN(CC)N=O
inactive: [7] | [3] | [8] | [5] | [6]

c1ccc2c(c1)-c1cccc3cccc-2c13
inactive: [8] | [5] | [6]
active: [2] 50 µM | [10] 14 µM | [11] 30.7 µM

N#CC(Br)(Br)C(N)=O
inactive: [8] | [5] | [6] | [10] | [11]

CCOc1cccc(C2(N3CCN(c4ccccc4)CC3)CCC(C)CC2)c1 (configuration not stated)
inactive: [14] | [15] | [4] | [8] | [5] | [6] | [9]
active: [10] 81.7 µM | [11] 35.7 µM | [13] 23.6 µM

Cc1ccc(N)cc1
inactive: [8] | [5] | [6]
active: [8] 50 µM

CCN(CC)CCO
inactive: [2] | [8] | [5] | [6]

Nc1cc(Cl)cc(C(=O)O)c1Cl
inactive: [2] | [5] | [6]

COc1cc(C=O)cc2c1[C@H](COC(N)=O)[C@]1(OC(C)=O)ON2C[C@H]2[C@@H]1N2C(C)=O
inactive: [14] | [15] | [5] | [6]

C1=Cc2cccc3cccc1c23
inactive: [4] | [8] | [5] | [6]

c1ccc(C2CO2)cc1 (configuration not stated)
inactive: [8] | [5] | [6]

CCCSC(=O)N(CCC)CCC
inactive: [4]

[As]#[In]
inactive: [2] | [8] | [10] | [13]

O=C(O)C1C2CCC(O2)C1C(=O)O (configuration not stated)
active: [8] 32 µM
inactive: [8]

CCC12COCN1COC2
inactive: [14] | [15] | [4] | [8] | [5] | [6]

CC(C)(C)OOC(C)(C)CCC(C)(C)OOC(C)(C)C
inactive: [2] | [4] | [8]

Oc1ccc2ccc3cccc4ccc1c2c34
active: [2] 12 µM | [8] 9.46 µM | [9] 18.8 µM | [10] 25 µM | [13] 25.5 µM
inactive: [4] | [8] | [11]

Oc1ccccc1Cl
inactive: [4] | [8] | [5] | [6]

CC(O)CCO (configuration not stated)
inactive: [2] | [4] | [8] | [5] | [6]

Clc1ccc(Cl)c(Cl)c1
inactive: [2] | [8] | [5] | [6]

Cc1ccc(N=C=O)cc1N=C=O
inactive: [8] | [5] | [6] | [9] | [10] | [11] | [13]
